Screening results deposited in PubChem by National Center for Advancing Translational Sciences (NCATS).
An excerpt weighted towards active compounds, which were near 19% of everything screened.
LASV entry inh: qHTS for Inhibitors of binding or entry into cells for Lassa Virus; AID 540256, 2011; Potency, µM (highest dose often 37.9 µM), for the others: at the top dose activity change, negative = inhibition, most hits filed as inhibitors; Lassa virus pseudotype entry inhibition, cell reporter; 300,000 compounds, 1.2% hits; calls by dose curve; tested in HEK293 cells; also: potency is read from the fitted curve at half-maximal effect; % is scaled to controls: 0 for no effect and ±100 for the full control effect; nearly all actives have a fitted effect of over 50% in size
CHX counter: Cycloheximide Counterscreen for Small Molecule Inhibitors of Shiga Toxin; cell reporter, cycloheximide protein synthesis inhibition counterscreen; max response, %; 300,000 compounds, 12% hits; in the data active = max response mostly above about 13%, no sharp cut-off; inactive = mostly below about 14%; also: read at 38.3 µM for the half of the compounds with a filed dose; 0% is about no effect
MARV entry inh: qHTS for inhibitors of binding or entry into cells for Marburg Virus | 300,000 compounds, 1.8% hits | Potency, µM (series often up to 37.8 µM), inactives show at the highest dose activity change, negative = inhibition, most hits filed as inhibitors | Marburg virus pseudotyped entry inhibition, cell reporter | AID 540276, 2011; calls by dose curve; tested in HEK293 cells; also: potency is read from the fitted curve at half-maximal effect; % is scaled to controls: 0 for no effect and ±100 for the full control effect
Pf growth 96h: Primary qHTS for delayed death inhibitors of the malarial parasite plastid, 96 hour incubation; P. falciparum luciferase reporter growth, 96 h; Potency, µM (series often up to 28.7 µM), without a hit: top-dose activity change, negative = inhibition, most hits filed as inhibitors; 320,000 compounds, 6.9% hits; AID 504834, 2011; also: potency is read from the fitted curve at half-maximal effect; % is scaled to controls: 0 for no effect and ±100 for the full control effect
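Infected RBCs, 2% Hct / 0.05% parasitemia final; luciferase-reporter P. falciparum; cpd 96 h, 37 C, 5% CO2; luciferase detection reagent; luminescence.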
Pf growth 48h: Primary qHTS for delayed death inhibitors of the malarial parasite plastid, 48 hour incubation; P. falciparum luciferase growth in erythrocytes, 48 h; Potency, µM (series often up to 28.7 µM), inactives show top-dose activity change, negative = inhibition, usual class: inhibitors; 310,000 compounds, 5.9% hits; also: potency is read from the fitted curve at half-maximal effect; % is scaled to controls: 0 for no effect and ±100 for the full control effect
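Growth was read as firefly luciferase luminescence after a 48 h, 37 C, 5% CO2 exposure of compounds to reporter-bearing P. falciparum cultures (0.1% parasitemia, 2% hematocrit final) in Albumax-supplemented RPMI 1640.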
Shiga inhibitor: A qHTS for Small Molecule Inhibitors of Shiga Toxin. Vero cells, Shiga toxin protein synthesis inhibition reporter. inhibition, % at 38.7 µM. 290,000 compounds, 9.2% hits. AID 2315, 2010; in the data active = inhibition mostly above about 28%, no sharp cut-off; inactive = mostly below about 43%; also: 0% is about no effect
Numbers without * were called inactive; i = inactive; ? = inconclusive; . = no result shown; [ ] = remark or other dose. Unless noted, calls follow the shape of the dose curve; as a rule, active = well fitted inhibition curve with a large enough effect; inconclusive = small, poorly fitted or top-dose-only effect, or another doubt; inactive = no such curve, though single readings can be large or run the other way.

SMILES	LASV entry inh	CHX counter	MARV entry inh	Pf growth 96h	Pf growth 48h	Shiga inhibitor
Cc1ccc(NC(=O)CN(C)S(=O)(=O)c2cccs2)cc1C	11.3%	35.0*	19.5%	.	37.6%	89.9*
COc1ccc2oc(=O)c(C(=O)N3CCN(C(=O)c4ccccc4)CC3)cc2c1	-2.5%[46.1 µM]	-2.6	-1.3%[46.1 µM]	?	3.3%	-10.4
CCc1ccc(S(=O)(=O)Nc2nccs2)cc1	-19.7%	1.1	27.9%	?	7.2%	-8.5
COc1ccc(-c2cn3c(C)c(C(=O)N4CCN(c5ccccc5F)CC4)sc3n2)cc1	.	-3.6	.	?	?	13.0
Fc1ccc2nc(Nc3nc4cc5c(cc4s3)OCO5)sc2c1	0.0%	59.2*	?	252.2%	174.3%	79.8*
CC(Sc1nc(NCc2ccccc2)nc(N(C)C)n1)C(=O)Nc1ccccc1 (centres undefined)	?	-1.3	-29.1%	5.22µM*	?	-8.9
COc1ccc2c(c1OC)C(=O)N1N=C(c3ccc(F)cc3)CC21 (centres undefined)	.	9.8	.	139.4%	?	20.8
COc1ccc(N(CC(=O)NCc2ccc(C)cc2)S(=O)(=O)c2c(C)noc2C)cc1	.	-1.7	.	2.33µM*	?	-5.9
COc1ccccc1N1CCN(Cc2ccc3c(c2)OCO3)CC1	0.3%	.	?	.	.	.
FC(F)(F)c1nnc2ccc(N3CCCC3)nn12	-11.0%	-3.0	-10.9%	29.7%	.	8.4
O=C(c1ccccc1)N1N=C(c2ccccc2)CC1c1ccccc1[N+](=O)[O-] (centres undefined)	7.8%	-2.1	12.5%	1.65µM*	?	-9.1
CCCCCc1cc(=O)oc2c(C(CCN3CCCCC3)c3cc(OC)c(OC)c(OC)c3)c(OC)cc(OC)c12 (centres undefined)	.	5.9	.	2.33µM*	5.22µM*	-8.9
O=C(NCc1ccccn1)c1n[nH]c(=O)c2ccccc12	.	9.4	.	-0.8%	?	17.0
COc1cc(C2=NOC(C(=O)Nc3ccc(C(C)=O)cc3)C2)cc(OC)c1OC (centres undefined)	14.4%	28.7*	0.3%	?	33.8%	80.7*
CCOC(=O)C(=NC1CCS(=O)(=O)C1)NNc1cc(Cl)ccc1Cl (centres undefined)	18.2%	2.5	9.1%[46.1 µM]	-2.3%	4.0%	20.8
CCOc1ccc(N(C(=O)CNC(=O)c2ccco2)C(C(=O)NC2CCCC2)c2ccco2)cc1 (centres undefined)	?	-3.6	20.9%[46.1 µM]	?	-9.4%	1.3
O=C(N/N=C/c1ccccc1F)NC12CC3CC(CC(C3)C1)C2	6.3%[46.1 µM]	33.0*	-1.1%[46.1 µM]	?	35.1%	54.0*
CC(C)CCN1CCN(Cc2nc(-c3ccc(F)cc3)cs2)CC1CCO (centres undefined)	.	1.0	-1.0%[46.1 µM]	11.7µM*	?	-7.6
COc1ccc(NC(=O)CCN2CCCCC2)cc1	6.3%	-2.1	-1.0%	13.1µM*	1.6%	-4.9
CCN(Cc1ccccc1)C(c1ccc(Cl)cc1)c1nnnn1C(C)(C)C (centres undefined)	?	2.7	?	134.0%	?	-19.1
COc1cccc(-c2nc(NC3CCCC3)c3ccccc3n2)c1O	.	-0.5	.	9.28µM*	.	6.5
Cn1c(CC(=O)Nc2ccccc2)cc2ccccc21	.	40.0*	.	57.6%	50.3%	45.5*
Cc1ncsc1CCC(=O)N1CCCC(C(=O)c2ccc3c(c2)OCO3)C1 (centres undefined)	?	22.7*	?	23.9%	-3.9%	33.5
CCCCn1cnc2c(oc3nc4c(cc32)CCCC4)c1=O	.	25.8*	.	-57.0%	67.0%	45.8
Cc1cc2c(s1)c1cnn(Cc3ccc(C(F)(F)F)cc3)c(=O)c1n2C	.	-6.4	.	.	.	-6.9
SMILES	LASV entry inh	CHX counter	MARV entry inh	Pf growth 96h	Pf growth 48h	Shiga inhibitor
CCc1c(C)nc(SCC(=O)N2C(C)CCCC2C)[nH]c1=O (centres undefined)	?	8.0	-4.0%[46.1 µM]	14.0%	-37.3%[5.75 µM]	10.7
O=C(CCc1c[nH]c2ccccc12)N[C@@H](Cc1c[nH]c2ccc(O)cc12)C(=O)O	-1.5%[46.1 µM]	1.3	10.9%[46.1 µM]	4.65µM*	3.7µM*	-2.3
CCN(CC)c1ccc(/C=N\NC(N)=O)cc1	0.6%	7.4	12.7%	4.1%	13.0%	8.2
CCOc1cc(CNCc2ccncc2)cc(Cl)c1OC	-2.1%	-0.6	?	29.4%	6.5%	-7.0
CC(C)=CCN1CCN(Cc2cccc3c2OCO3)CC1CCO (centres undefined)	6.7%	1.8	3.2%[46.1 µM]	?	4.3%	-15.2
COc1cc2c(cc1OC)C(C)N(C(=O)Nc1cc(C)cc(C)c1)CC2 (centres undefined)	.	-3.0	.	?	?	-8.7
Clc1ccccc1Nc1nc(-c2cccnc2)cs1	?	40.7*	?	36.5%	18.8%	49.8*
Cc1cc2cc(CNC(=O)c3cc4ccccc4o3)ccc2n1C	.	-2.7	-3.5%	14.7µM*	11.7µM*	-3.5
COc1ccc(C(=O)Nc2ccccc2C(=O)NC(Cc2ccc(O)cc2)C(=O)NNC(=O)c2ccccc2Cl)cc1 (centres undefined)	-5.6%	11.5*	-28.6%	32.3%	5.22µM*	4.5
CCc1ccc2occ(CC(=O)NCc3ccccc3)c2c1	-9.9%[46.1 µM]	.	10.9%[46.1 µM]	.	.	.
COc1ccc(C(=O)N2CCN(c3ncccn3)CC2)cc1	.	-4.9	.	-15.8%	18.3%	-8.2
Cc1ccc(NC(=O)CN2C(=O)CSc3ccc(S(=O)(=O)N4CCCC4)cc32)cc1F	-20.4%[46.1 µM]	.	.	.	.	.
O=C(NCC1CC1)NC(=O)c1c(F)cccc1Cl	.	14.8*	.	66.3%	47.8%	27.8
c1ccc(CN2CCN(c3nc(-c4ccccn4)nc4ccccc34)CC2)cc1	12.8%	9.6	10.0%[46.1 µM]	-99.0%	1.65µM*	-9.2
NC(=O)c1ccc(NC(=O)c2ccc(COc3ccccc3Br)cc2)cc1	15.0%	.	-10.7%	47.6%	18.9%	.
CC1=CCC2COC(c3ccc[n+](Cc4ccccc4)c3)C1C2 (centres undefined)	-3.8%	-3.5	-3.0%	-23.7%	1.47µM*	-7.5
COc1ccc(NC(=O)CSc2ncccc2C(=O)O)cc1OC	-23.3%[46.1 µM]	.	.	.	.	.
CS(=O)(=O)c1ccc(C(=O)Nc2cc(S(C)(=O)=O)ccc2Cl)cc1	21.8%	0.4	-5.7%	6.5%	4.8%	-23.3
O=C(CSc1nnnn1-c1ccccc1)Nc1ncc(Cc2ccccc2Cl)s1	14.0%	-1.3	20.4%[46.1 µM]	58.4%	14.5%	18.4
CC(C)(C)c1ccc(NC(=O)C2=CC=CN3CCS(=O)(=O)N=C23)cc1	.	.	.	377.7%	287.8%	.
Clc1ccc2nc(CSc3nc4ccccc4o3)cn2c1	-23.2%	37.4*	0.9%	?	93.1%	129.3*
Cc1ccccc1NC(=O)C(=O)NCC1(c2ccccc2)CCCC1	-23.0%[46.1 µM]	.	-2.8%[46.1 µM]	.	.	.
Cc1ccc2c(c1)c(Sc1ccccc1)c(CC(=O)O)n2C	6.3%	-2.1	8.6%	1.4%	1.7%	13.1
CSCc1ccc(C(=O)NC2CC(C)(C)Cc3c2cnn3-c2ccc(F)cc2)o1 (centres undefined)	.	28.0*	.	?	?	-2.3
CCOC(=O)c1ccc(NC(=O)COc2ccccc2CNCCO)cc1	.	5.1	.	?	?	-11.8
Clc1cccc2c1Sc1ccccc1CC2N1CCNCC1 (centres undefined)	5.17µM*	-9.8	?	10.4µM*	?	-25.0
CC(SC1=NCCN1S(=O)(=O)c1ccc(F)cc1)c1ccccc1 (centres undefined)	.	0.8	.	11.7µM*	?	-0.1
CN1C[C@H](CO)C[C@@H]2c3cccc4[nH]cc(c34)C[C@H]21	.	-1.0	.	6.1%	-1.6%	-5.6
